Measured values published in PubChem BioAssay (NCI).
About 83,000 compounds went through this panel and 20% of them were active in at least one assay; those are over-represented in the sample as a whole.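 Step 1: grow cells in 96-well plates. Step 2: add test compound at a single concentration. Step 3: incubate 48 h. Step 4: record percent growth.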 Activity calls are given as the source filed them. How the source made its calls: active means growth percent below 10; inactive means the rest.

Key:
Assay in all cases: NCI-60 one-dose screen, 48 h (100 = growth as untreated, 0 = no growth, -100 = all killed)
Conditions in all cases: 10 µM
HCT-15 colon = tested on: HCT-15 colon
HT29 colon = tested on: HT29 colon
SNB-75 CNS = tested on: SNB-75 CNS
U251 CNS = tested on: U251 CNS
PC-3 prostate = tested on: PC-3 prostate
UACC-62 melanoma = tested on: UACC-62 melanoma
SK-MEL-28 melanoma = tested on: SK-MEL-28 melanoma
SK-MEL-5 melanoma = tested on: SK-MEL-5 melanoma
LOX IMVI melanoma = tested on: LOX IMVI melanoma
SNB-19 CNS = tested on: SNB-19 CNS

Measured: growth

Cc1ccc(F)cc1N/C=c1\s/c(=C(\C#N)C(=O)Nc2ccccc2)n(-c2ccccc2)c1=O
active: SNB-75 CNS 3.2%
inactive: HCT-15 colon 64.9% | HT29 colon 72.9% | U251 CNS 74.2% | PC-3 prostate 74.5% | UACC-62 melanoma 98.2% | SK-MEL-28 melanoma 95.7%

CN1CCc2c(sc3ncnc(N/N=C/c4ccc5ccccc5c4)c23)C1
inactive: HT29 colon 20.4% | SNB-75 CNS 76.4% | PC-3 prostate 102% | SK-MEL-5 melanoma 97.9% | UACC-62 melanoma 79.1% | SK-MEL-28 melanoma 100%
active: HCT-15 colon 2.05% | U251 CNS -4.86% | LOX IMVI melanoma 9.53%

COc1ccc(OC)c(-c2cc(-c3c[nH]c4ccccc34)nc(N)c2C#N)c1
active: HCT-15 colon 1.05% | HT29 colon -12.6% | SNB-75 CNS -8.84% | U251 CNS -1.3% | SK-MEL-5 melanoma -84.8% | UACC-62 melanoma -8.1% | LOX IMVI melanoma -65.8% | SK-MEL-28 melanoma 4.59%
inactive: PC-3 prostate 13.1%

O=c1[nH]c2ccccc2cc1CSc1ccc(Nc2nccc(-c3ccc(C(F)(F)F)cc3)n2)cc1
active: U251 CNS -26.4%
inactive: HCT-15 colon 29.7% | HT29 colon 28.8% | SNB-75 CNS 19.1% | PC-3 prostate 43.8% | SK-MEL-5 melanoma 89.2% | UACC-62 melanoma 81.9% | LOX IMVI melanoma 15.5% | SK-MEL-28 melanoma 78.7%

O=C(Cn1cc(CSc2nnc3oc4ccccc4n23)nn1)Nc1cccc(Cl)c1
inactive: HCT-15 colon 62.4% | HT29 colon 82.3% | SNB-75 CNS 51% | U251 CNS 70.6% | PC-3 prostate 50.4% | SK-MEL-5 melanoma 58.3% | UACC-62 melanoma 49.6% | LOX IMVI melanoma 58.3% | SK-MEL-28 melanoma 81.5%

O=C1Nc2cc(-c3ccc(NC(=O)c4cccc([N+](=O)[O-])c4)cc3)ccc2/C1=C/c1ccc[nH]1
inactive: HCT-15 colon 55.3% | HT29 colon 102% | SNB-75 CNS 223% | U251 CNS 99.3% | PC-3 prostate 66.2% | SK-MEL-5 melanoma 104% | UACC-62 melanoma 63.7% | LOX IMVI melanoma 86.9% | SK-MEL-28 melanoma 97.1%

O=C(c1ccc(-n2c(=O)[nH]c3ccccc3c2=O)cc1)N1CCOCC1
inactive: HCT-15 colon 99.2% | HT29 colon 114% | SNB-19 CNS 95.5% | U251 CNS 105% | PC-3 prostate 103% | SK-MEL-5 melanoma 107% | UACC-62 melanoma 92.9% | LOX IMVI melanoma 104% | SK-MEL-28 melanoma 108%

O=C(NCCCCC(c1ccc(F)cc1)c1ccc(F)cc1)NCCCc1cccnc1
inactive: HCT-15 colon 14% | HT29 colon 14.4% | SNB-19 CNS 24.5% | U251 CNS 26.4% | PC-3 prostate 11.5% | UACC-62 melanoma 41.6% | LOX IMVI melanoma 42.5% | SK-MEL-28 melanoma 20.8%
active: SK-MEL-5 melanoma -90.5%

COc1cccc(-c2ccc(/C=N/NC(=O)c3[nH]c4ccc(Br)cc4c3-c3ccccc3)o2)c1
inactive: PC-3 prostate 20.2% | UACC-62 melanoma 28.8% | LOX IMVI melanoma 12.3%
active: HCT-15 colon 1.34% | HT29 colon -9.03% | U251 CNS 7.57% | SK-MEL-5 melanoma -0.615%

CC(C)(C)Nc1nc2cc(Cl)c(Cl)cc2nc1S(C)(=O)=O
active: HCT-15 colon -35.8% | SK-MEL-5 melanoma -17.4% | LOX IMVI melanoma -98%
inactive: SNB-75 CNS 45.1% | SNB-19 CNS 102% | U251 CNS 68.7% | PC-3 prostate 54% | UACC-62 melanoma 52.9%

O=C(N/N=C/c1ccc(B(O)O)o1)c1[nH]c2ccc(Br)cc2c1-c1ccccc1
active: HT29 colon 3.98%
inactive: HCT-15 colon 16.1% | SNB-19 CNS 40.7% | U251 CNS 10.1% | PC-3 prostate 19.2% | SK-MEL-5 melanoma 11.5% | UACC-62 melanoma 19.4% | LOX IMVI melanoma 32.9% | SK-MEL-28 melanoma 62.1%

O=C(c1ccc(Cl)cc1)C1[C@H](c2ccc(Br)cc2)[C@@H](c2ccccc2)NC12C(=O)Nc1ccccc12 (some centres not stated)
inactive: SNB-19 CNS 15.9%
active: HCT-15 colon -2.63% | HT29 colon -52.2% | U251 CNS -6.22% | PC-3 prostate 5.16% | SK-MEL-5 melanoma -23.2% | UACC-62 melanoma -60.6% | LOX IMVI melanoma -100% | SK-MEL-28 melanoma -32.7%

CCOC(=O)CNC(=O)CN(Cc1ccccc1)C(=O)[C@@]1(C)CCC[C@]2(C)[C@H]3CC4C(C(C)C)=C[C@]3(CC[C@H]21)[C@@H]1C(=O)CCC(=O)[C@H]41
active: LOX IMVI melanoma -75.1%
inactive: HCT-15 colon 17.6% | HT29 colon 41.1% | SNB-19 CNS 81.1% | U251 CNS 63.8% | UACC-62 melanoma 38.9% | SK-MEL-28 melanoma 62.7%

CC1(C)CC[C@]2(C(=O)Nc3ccccc3)CC[C@]3(C)C(=CC[C@@H]4[C@@]5(C)CC[C@H](N)C(C)(C)[C@@H]5CC[C@]43C)[C@H]2C1
inactive: HT29 colon 21.8% | SNB-19 CNS 100% | PC-3 prostate 75.8% | SK-MEL-5 melanoma 94.5% | UACC-62 melanoma 115% | SK-MEL-28 melanoma 109%
active: HCT-15 colon -71.4% | U251 CNS -47.5% | LOX IMVI melanoma -98.7%

COc1cc2c(cc1OC)/C(=C\c1sc(Nc3ccc(O)cc3)nc1O)C(C(=O)O)=N2
inactive: HCT-15 colon 24.1% | HT29 colon 10% | SNB-19 CNS 24.3% | U251 CNS 18.6% | PC-3 prostate 19.1% | SK-MEL-5 melanoma 14.4% | UACC-62 melanoma 20% | SK-MEL-28 melanoma 47.6%
